According to PubChem BioAssay (NCATS):
Inconclusive results are not listed. Activity calls are given as the source filed them. Calls follow the shape of the dose curve; as a rule, active = well fitted inhibition curve with a large enough effect; inconclusive = small, poorly fitted or top-dose-only effect; inactive = flat fitted curve, though single readings scatter. Peptide text beside a SMILES is read from it.

Legend:
Assay in all cases: qHTS profiling for inhibitors of Plasmodium falciparum proliferation (AID 504749); also: nearly all actives have a fitted effect of over 60% in size
Conditions in all cases: P. falciparum in erythrocytes, SYBR Green DNA, 72 h; series mostly up to 28.7 µM
DFO2036 = tested on: DFO2036
Method in brief: (§1)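 Quantitative HTS: compounds pinned into medium, infected erythrocytes added (0.3% parasitemia, 2.5% hematocrit), 72 h culture at 37 C under 5% CO2. Saponin/Triton lysis with SYBR Green I, overnight RT, then fluorescence read.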

DIV14 = tested on: DIV14
Method in brief: as §1

DIV17 = tested on: DIV17
Method in brief: as §1

DIV30 = tested on: DIV30
Method in brief: as §1

Dd2 = tested on: Dd2
Method in brief: as §1

ECU = tested on: ECU
Method in brief: as §1

FAB9 = tested on: FAB9
Method in brief: as §1

GB4 = tested on: GB4
Method in brief: as §1

HB3 = tested on: HB3
Method in brief: as §1

ICS = tested on: ICS
Method in brief: as §1

JCK = tested on: JCK
Method in brief: as §1

N140 = tested on: N140
Method in brief: as §1

P93_24 = tested on: P93_24
Method in brief: as §1

P94_40 = tested on: P94_40
Method in brief: as §1

PAD = tested on: PAD
Method in brief: as §1

PC15 = tested on: PC15
Method in brief: as §1

PC26 = tested on: PC26
Method in brief: as §1

PC49 = tested on: PC49
Method in brief: as §1

SC27B = tested on: SC27B
Method in brief: as §1

TAB109 = tested on: TAB109
Method in brief: as §1

Measured: Potency

Cc1ccc(C)c(OCCCC(C)(C)C(=O)O)c1
inactive: DFO2036 | DIV14 | DIV17 | DIV30 | Dd2 | ECU | FAB9 | GB4 | HB3 | ICS | JCK | N140 | P93_24 | P94_40 | PAD | PC15 | PC26 | PC49 | SC27B | TAB109

O=C(O)c1cc(=O)c2c(OCC(O)COc3cccc4oc(C(=O)O)cc(=O)c34)cccc2o1
inactive: DFO2036 | DIV14 | DIV17 | DIV30 | Dd2 | ECU | FAB9 | GB4 | HB3 | ICS | JCK | N140 | P93_24 | P94_40 | PAD | PC15 | PC26 | PC49 | SC27B | TAB109

COC(=O)[C@H](Cc1ccccc1)NC(=O)[C@@H](N)CC(=O)O (H-Asp-Phe-OMe)
inactive: DFO2036 | DIV14 | DIV17 | DIV30 | Dd2 | ECU | FAB9 | GB4 | HB3 | ICS | JCK | N140 | P93_24 | P94_40 | PAD | PC15 | PC26 | PC49 | SC27B | TAB109

CC(S)C(=O)NCC(=O)O (configuration not stated)
inactive: DFO2036 | DIV14 | DIV17 | DIV30 | Dd2 | ECU | FAB9 | GB4 | HB3 | ICS | JCK | N140 | P93_24 | P94_40 | PAD | PC15 | PC26 | PC49 | SC27B | TAB109

Nc1cc(C(Cl)=C(Cl)Cl)c(S(N)(=O)=O)cc1S(N)(=O)=O
inactive: DFO2036 | DIV14 | DIV17 | DIV30 | Dd2 | ECU | FAB9 | GB4 | HB3 | ICS | JCK | N140 | P93_24 | P94_40 | PAD | PC15 | PC26 | PC49 | SC27B | TAB109

CC1(C)NC(=O)N(c2ccc([N+](=O)[O-])c(C(F)(F)F)c2)C1=O
inactive: DFO2036 | DIV14 | DIV17 | DIV30 | Dd2 | ECU | FAB9 | GB4 | HB3 | ICS | JCK | N140 | P93_24 | P94_40 | PAD | PC15 | PC26 | PC49 | SC27B | TAB109

Cc1cc2cc3c(C)cc(=O)oc3c(C)c2o1
inactive: DFO2036 | DIV14 | DIV17 | DIV30 | Dd2 | ECU | FAB9 | GB4 | HB3 | ICS | JCK | N140 | P93_24 | P94_40 | PAD | PC15 | PC26 | PC49 | SC27B | TAB109

COc1cc2c(cc1OC)C1CC(=O)C(CC(C)C)CN1CC2 (configuration not stated)
inactive: DFO2036 | DIV14 | DIV17 | DIV30 | Dd2 | ECU | FAB9 | GB4 | HB3 | ICS | JCK | N140 | P93_24 | P94_40 | PAD | PC15 | PC26 | PC49 | SC27B | TAB109

CC(C)[C@H](N)C(=O)OCCOCn1cnc2c(=O)[nH]c(N)nc21
inactive: DFO2036 | DIV14 | DIV17 | DIV30 | Dd2 | ECU | FAB9 | GB4 | HB3 | ICS | JCK | N140 | P93_24 | P94_40 | PAD | PC15 | PC26 | PC49 | SC27B | TAB109

CC(C)(S)[C@@H](N)C(=O)O
inactive: DFO2036 | DIV14 | DIV17 | DIV30 | Dd2 | ECU | FAB9 | GB4 | HB3 | ICS | JCK | N140 | P93_24 | P94_40 | PAD | PC15 | PC26 | PC49 | SC27B | TAB109

CCCc1cc(=O)[nH]c(=S)[nH]1
inactive: DFO2036 | DIV14 | DIV17 | DIV30 | Dd2 | ECU | FAB9 | GB4 | HB3 | ICS | JCK | N140 | P93_24 | P94_40 | PAD | PC15 | PC26 | PC49 | SC27B | TAB109

CS(=O)(=O)OCCCCOS(C)(=O)=O
inactive: DFO2036 | DIV14 | DIV17 | DIV30 | Dd2 | ECU | FAB9 | GB4 | HB3 | ICS | JCK | N140 | P93_24 | P94_40 | PAD | PC15 | PC26 | PC49 | SC27B | TAB109

O=C(NCCO[N+](=O)[O-])c1cccnc1
inactive: DFO2036 | DIV14 | DIV17 | DIV30 | Dd2 | ECU | FAB9 | GB4 | HB3 | ICS | JCK | N140 | P93_24 | P94_40 | PAD | PC15 | PC26 | PC49 | SC27B | TAB109

O=C(CS(=O)Cc1ccco1)NCC=CCOc1cc(CN2CCCCC2)ccn1 (configuration not stated)
inactive: DFO2036 | DIV14 | DIV17 | DIV30 | Dd2 | ECU | FAB9 | GB4 | HB3 | ICS | JCK | N140 | P93_24 | P94_40 | PAD | PC15 | PC26 | PC49 | SC27B

C[C@]12CCC(=O)C=C1CC[C@@H]1[C@H]2[C@@H](O)C[C@@]2(C)[C@H]1CC[C@]2(O)C(=O)CO
inactive: DFO2036 | DIV14 | DIV17 | DIV30 | Dd2 | ECU | FAB9 | GB4 | HB3 | ICS | JCK | N140 | P93_24 | P94_40 | PAD | PC15 | PC26 | PC49 | SC27B | TAB109

CCC(C)(Oc1ccc(C2(c3ccc(OC(C)(CC)C(=O)O)cc3)CCCCC2)cc1)C(=O)O (configuration not stated)
inactive: DFO2036 | DIV14 | DIV17 | DIV30 | Dd2 | ECU | FAB9 | GB4 | HB3 | ICS | JCK | N140 | P93_24 | P94_40 | PAD | PC15 | PC26 | PC49 | SC27B

Nc1ccc(S(N)(=O)=O)cc1
inactive: DFO2036 | DIV14 | DIV17 | DIV30 | Dd2 | ECU | FAB9 | GB4 | HB3 | ICS | JCK | N140 | P93_24 | P94_40 | PAD | PC15 | PC26 | PC49 | SC27B | TAB109

CCCCCCCCCCCCCCCCCCCCCCO
inactive: DFO2036 | DIV14 | DIV17 | DIV30 | Dd2 | ECU | FAB9 | GB4 | HB3 | ICS | JCK | N140 | P93_24 | P94_40 | PAD | PC15 | PC26 | PC49 | SC27B | TAB109

CC1(C)CCC(C)(C)c2cc(NC(=O)c3ccc(C(=O)O)cc3)ccc21
inactive: DFO2036 | DIV14 | DIV17 | DIV30 | Dd2 | ECU | FAB9 | GB4 | HB3 | ICS | JCK | N140 | P93_24 | P94_40 | PAD | PC15 | PC26 | PC49 | SC27B | TAB109

CNC[C@@H](O)[C@@H](O)[C@H](O)[C@H](O)CO
inactive: DFO2036 | DIV14 | DIV17 | DIV30 | Dd2 | ECU | FAB9 | GB4 | HB3 | ICS | JCK | N140 | P93_24 | P94_40 | PAD | PC15 | PC26 | PC49 | SC27B | TAB109

O=P(O)(O)C(O)(Cn1ccnc1)P(=O)(O)O
inactive: DFO2036 | DIV14 | DIV17 | DIV30 | Dd2 | ECU | FAB9 | GB4 | HB3 | ICS | JCK | N140 | P93_24 | P94_40 | PAD | PC15 | PC26 | PC49 | SC27B | TAB109

N[C@@H](Cc1cc(I)c(Oc2cc(I)c(O)c(I)c2)c(I)c1)C(=O)O
inactive: DFO2036 | DIV14 | DIV17 | DIV30 | Dd2 | ECU | FAB9 | GB4 | HB3 | ICS | JCK | N140 | P93_24 | P94_40 | PAD | PC15 | PC26 | PC49 | SC27B | TAB109

CNC[C@H](O)c1ccc(O)c(O)c1
inactive: DFO2036 | DIV14 | DIV17 | DIV30 | Dd2 | ECU | FAB9 | GB4 | HB3 | ICS | JCK | N140 | P93_24 | P94_40 | PAD | PC15 | PC26 | PC49 | SC27B | TAB109

O=C(O)c1cccnc1Nc1cccc(C(F)(F)F)c1
inactive: DFO2036 | DIV14 | DIV17 | DIV30 | Dd2 | ECU | FAB9 | GB4 | HB3 | ICS | JCK | N140 | P93_24 | P94_40 | PAD | PC15 | PC26 | PC49 | SC27B | TAB109

Nc1cccc2c1CN(C1CCC(=O)NC1=O)C2=O (configuration not stated)
inactive: DFO2036 | DIV14 | DIV17 | DIV30 | Dd2 | ECU | FAB9 | GB4 | HB3 | ICS | JCK | N140 | P93_24 | P94_40 | PAD | PC15 | PC26 | PC49 | SC27B | TAB109

CN(C)CCc1c[nH]c2ccc(Cn3cncn3)cc12
inactive: DFO2036 | DIV14 | DIV17 | DIV30 | Dd2 | ECU | FAB9 | GB4 | HB3 | ICS | JCK | N140 | P93_24 | P94_40 | PAD | PC15 | PC26 | PC49 | SC27B
